# MITF TRPM1 inh: MITF TRPM1 promoter inhibition in SK-MEL-5 cells | SK-MEL-5 TRPM1 promoter luciferase, 24 h | inhibition, % at 12.5 µM | actives 0.83% (n = 330,000);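 active = mean inhibition across replicates of 60% or more, whatever share of single replicates reaches that level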
# LMP1 NFkB inh: Epstein-Barr LMP1 NF-kappaB reporter inhibition. AID 504558. actives 0.69% (n = 350,000). inhibition, % at 12.5 µM. LMP1-induced NF-kappaB luciferase reporter cells, luminescence; in the data active = inhibition above about 41%
# EWS-Fli inh: inhibitors of EWS/Fli oncoprotein transcriptional activity; A673 NR0B1-luciferase reporter, viability-normalised; inhibition, % at 12.6 µM; actives 0.67% (n = 350,000);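 active = mean inhibition of at least 50% after viability correction, with every replicate also passing that limit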;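 also: firefly luciferase signal divided by Alamar Blue viability fluorescence both relative to DMSO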
# PAX8 inh HTS: lowers PAX8-driven luciferase in RMG-I cells; RMG-I TPO-luciferase reporter, SteadyGlo, 24 h; inhibition, % at 12.6 µM; AID 652154; actives 1.2% (n = 360,000);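 active = mean replicate inhibition at least 60% with every replicate also reaching 60%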;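 also: luciferase light reporting Pax8 driven TPO promoter activity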
# LGR2 inh: blocks bursicon-induced cAMP signaling via Drosophila LGR2; HEK293 LGR2, CRE-luciferase, bursicon-stimulated, 4 h; inhibition, % at 9.99 µM; actives 0.35% (n = 380,000);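 active = drop in luminescence signal, shown as inhibition above about 50% in the replicate tests, limit read from the data, passing the limit was not always enough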;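 also: agonist challenge used bursicon conditioned medium at about half maximal strength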
# Shn3 inh set2: reduces Shn3 3'UTR luciferase signal in osteoblasts. inhibition, % at 12.5 µM. Clone20 osteoblast Shn3 3'UTR firefly luciferase, 24 h. actives 0.52% (n = 360,000);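 active = mean inhibition of at least 75% with every replicate also reaching 75%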
# A number is an active result; - = inactive; ? = inconclusive; . = not tested or not shown. Compounds with a hit are over-represented: about 2.2% of the library has one in this group of screens.
SMILES,MITF TRPM1 inh,LMP1 NFkB inh,EWS-Fli inh,PAX8 inh HTS,LGR2 inh,Shn3 inh set2
O=C(NCc1cccs1)C1Cc2c(-c3ccc(Cl)cc3)ccnc2O1 (stereo unspecified),.,.,70,.,.,-
COc1ccc(/C=N\NC(=O)c2ccccc2OC)cc1COc1c(F)c(F)c(F)c(F)c1F,-,-,-,64.4,-,-
O=C(Cc1ccccc1)N1C[C@H]2[C@@H](c3ccccc31)[C@@H](CO)N2C(=O)Nc1ccc(F)cc1,.,.,-,-,-,.
O=S(=O)(NCC1CCCO1)c1cc(Cl)ccc1Cl (stereo unspecified),-,-,-,.,-,-
Cn1cc(C2=C(c3ccc(Cl)cc3Cl)C(=O)NC2=O)c2ccccc21,-,-,-,92,-,-
CN(C)CCCN(C(=O)c1ccc(Cl)s1)c1nc2cc3c(cc2s1)OCO3,83,-,57,-,-,-
O=C(Cc1ccccc1)NCCS(=O)c1ccc(Cl)cc1 (stereo unspecified),-,-,.,.,.,92.5
CCCC(=O)NCCCc1nc2ccccc2n1C,-,92,-,-,-,-
CC(=O)Oc1ccc(N2C(=O)c3cccc4c([N+](=O)[O-])ccc(c34)C2=O)cc1,-,-,66.3,-,-,-
COc1cccc(S(=O)(=O)N[C@H]2C=C[C@H](CC(=O)NCc3ccc(Cl)cc3)O[C@H]2CO)c1,.,.,-,.,-,.
CCCNC(=O)Nc1ccc2c(c1)OC[C@H](C)N(C(=O)c1ccccc1F)C[C@@H](C)[C@H](OC)CN(C)C2=O,.,.,-,-,-,.
CNC(=O)c1cc(Oc2ccc(NC(=O)Nc3ccc(Cl)c(C(F)(F)F)c3)cc2)ccn1,-,68,-,96,.,-
O=C(O)C[C@H]1CC[C@@H]2[C@H](COC[C@@H](O)CN2S(=O)(=O)c2ccc(F)cc2)O1,.,.,.,.,-,.
Cc1csc(SCC(=O)c2cc(C)n(Cc3cccs3)c2C)n1,-,?,.,.,.,-
Cn1cc([N+](=O)[O-])c(C(=O)Nc2cc(Oc3ccccc3)cc([N+](=O)[O-])c2)n1,82,-,54,.,-,96
C[C@H](NC(=O)C[C@H]1C[C@H]2c3cc(NC(=O)C4CCC4)ccc3O[C@H]2[C@H](CO)O1)c1ccccc1,.,.,-,-,-,.
O=C(NCc1cc(C(F)(F)F)ccc1Cl)c1cccc2c1C(=O)c1ccc(N3CCCCC3)cc1S2(=O)=O,-,-,-,-,.,-
C[C@@H]1CCCCO[C@@H](CN(C)Cc2ccc(C(=O)O)cc2)[C@H](C)CN([C@@H](C)CO)C(=O)c2cc(NS(=O)(=O)c3ccc(F)cc3)ccc2O1,.,.,-,-,-,.
C[C@H]1CN([C@@H](C)CO)C(=O)c2cc(NC(=O)Nc3ccc4c(c3)OCO4)ccc2O[C@@H]1CN(C)S(C)(=O)=O,.,.,-,.,-,.
Cc1ccc(NC(=O)c2cc(C)n(-c3ccccc3)c2C)cc1,-,-,69,-,.,-
O=C(Nc1ccc(OC(F)F)cc1)c1ncc(Cl)c(Cl)c1Cl,-,-,-,-,-,-
O=C(COC(=O)c1ccccc1[N+](=O)[O-])c1ccc2c(c1)OCO2,-,-,-,-,85,-
CCOc1ccc(C(C)=O)cc1CSC(=N)N,-,-,-,-,-,-
CCS(=O)(=O)N1CCCCN2[C@@H](CO)[C@H](c3ccc(C#Cc4ccccc4OC)cc3)[C@@H]2C1,.,.,.,-,-,.
CC(=O)N(C1CC(C)C(C#N)(C#N)C1(C#N)C#N)N(C)C (stereo unspecified),86,-,-,75,-,93
SMILES,MITF TRPM1 inh,LMP1 NFkB inh,EWS-Fli inh,PAX8 inh HTS,LGR2 inh,Shn3 inh set2
COc1ccc([Si](C)(C)[C@H]2[C@H](CCO)O[C@@]3(C(=O)N(Cc4ccccc4)c4ccc(N5CCCCC5=O)cc43)[C@@H]2C)cc1,.,.,-,-,.,.
CN1c2ccc(-c3ccccc3)cc2[C@@H]2[C@@H](CCN2C(=O)NC2CCCCC2)[C@H]1CO,.,.,-,.,-,.
COc1cc(C(=O)NC(=S)N(CCc2ccccc2)CCc2ccccc2)cc(OC)c1OC,-,-,.,75,-,-
Nc1nc(F)nc2c1ncn2[C@@H]1O[C@H](CO)[C@@H](O)[C@H]1O,93,91,-,108,75,96
C[C@@H]1CN([C@@H](C)CO)C(=O)Cc2cc(NC(=O)NC3CCCCC3)ccc2O[C@H]1CN(C)Cc1ccc(C(F)(F)F)cc1,.,.,-,.,-,.
O=C(Cc1ccc([N+](=O)[O-])cc1)N1CCN=C1SCc1ccccc1,-,-,-,-,-,-
O=c1cc(-c2ccc(O)c(O)c2)oc2cc(O)cc(O)c12,-,-,-,-,-,-
O=C(CSc1nnnn1-c1ccccc1)Nc1nsc(-c2ccc(Cl)cc2)n1,-,76,.,.,.,-
CC(=O)C1CCC2C3CC=C4CC(SC(=N)N)CCC4(C)C3CCC12C (stereo unspecified),90.2,-,-,.,90.4,?
COc1ccc(NC(=O)Nc2ccc3c(c2)[C@H]2C[C@@H](CC(=O)N4CCc5ccccc5C4)O[C@@H](CO)[C@H]2O3)cc1,.,.,-,-,-,.
CC(=O)Nc1cccc(-c2ccnc3c2CC(C)(C(=O)NCc2cccs2)O3)c1 (stereo unspecified),.,.,60,-,-,-
C[C@@H](NC(=O)C[C@H]1C[C@@H]2c3cc(NC(=O)C4CCOCC4)ccc3O[C@@H]2[C@H](CO)O1)c1ccccc1,.,.,-,-,-,.
NC(=O)C1CCN(C2=C(Cl)C(=O)c3ccccc3C2=O)CC1,88,78,.,.,.,98
COc1ccc(CN(C)C[C@@H]2Oc3ccc(NC(=O)C4CC4)cc3CC(=O)N([C@@H](C)CO)C[C@@H]2C)cc1,.,.,-,-,-,.
CCCC#Cc1ccc([C@@H]2[C@H](CO)N3C(=O)CN(C(=O)c4ccncc4)C[C@@H]23)cc1,.,.,-,.,-,.
OC(c1ccccc1)C(O)C(c1ccccc1)N1CCCCC1 (stereo unspecified),-,-,-,-,.,91.8
COc1ccc(C2c3ccc4ccccc4c3Oc3ncn(CCN4CCOCC4)c(=N)c32)cc1 (stereo unspecified),77.4,-,.,-,.,-
CO[C@H]1CN(C)C(=O)c2ccc(NC(C)=O)cc2OC[C@@H](C)N(C(=O)CN2CCOCC2)C[C@H]1C,.,.,-,.,-,.
COc1ccc(C2c3c(ncn(CCCN4CCOCC4)c3=N)Oc3ccc4ccccc4c32)cc1OC (stereo unspecified),79.8,-,-,-,.,-
CCCC(=O)Nc1ccc2c(c1)C(=O)N(C)C[C@@H](OC)[C@@H](C)CN(CCc1ccccc1)[C@H](C)CO2,.,.,-,.,-,.
C[C@@H]1CN([C@H](C)CO)C(=O)c2cccc(NC(=O)Nc3ccccc3)c2O[C@H]1CN(C)Cc1ccc(C(=O)Nc2ccccc2N)cc1,.,.,-,-,-,.
CCOC(=O)c1sc2ccccc2c1OC(=O)c1ccccc1OC,-,-,-,60.2,-,-
O=c1c2c3c(sc2ncn1/N=C/c1ccc([N+](=O)[O-])o1)CCCC3,82,-,.,.,-,-
O=C(N[C@@H]1CC[C@@H](CCn2cc(C3(O)CCCC3)nn2)O[C@H]1CO)c1ccccc1F,.,.,-,-,-,.
COC(=O)c1ccccc1NC(=O)c1ccco1,-,-,.,.,-,-
C=CCNC(=O)[C@@H]1[C@H]2C(=O)O[C@H](c3ccccc3)[C@H](c3ccccc3)N2[C@H](c2ccccc2OCCO)[C@@]12C(=O)N(C(=O)OCCOC)c1ccc(C#CC3=CCCCC3)cc12,.,.,-,68,.,.
